BioA inh – M. tuberculosis BioA enzyme inhibitors, primary screen, biochemical, plate reader, single point, HTS | 7,8-diaminopelargonic acid synthase BioA (Mycobacterium tuberculosis) | purified M. tuberculosis BioA enzyme | inhibition, % at 9.99 µM | 360,000 compounds, 0.096% hits | AID 602481, 2012; in the data active = inhibition above about 40%
MazEF act – activators of E. coli MazEF toxin-antitoxin RNase, primary screen, biochemical, fluorescence, uHTS; Endoribonuclease toxin MazF (Escherichia coli (strain K12)), P0AE70; FAM/BHQ RNA-DNA oligo cleavage fluorescence, 5 h; activation, % at 20 µM; 350,000 compounds, 0.32% hits; AID 504720, 2011; in the data active = activation above about 50%
Target sequence (P0AE70 whole entry, looked up): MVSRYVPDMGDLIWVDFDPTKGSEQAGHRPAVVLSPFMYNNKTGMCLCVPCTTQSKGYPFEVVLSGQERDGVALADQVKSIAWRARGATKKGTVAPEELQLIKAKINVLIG
PfHsp40 yeast – rescue of yeast from PfHsp40 toxicity, primary screen, S. cerevisiae, ATP luminescence; S. cerevisiae expressing PfHsp40, growth rescue; growth rescue, % at 12.5 µM; 340,000 compounds, 0.68% hits; AID 504582, 2011; in the data active = growth rescue above about 28%, passing the limit was not always enough;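 note: yeast W303a lacking pdr1 and pdr3 grown in galactose medium; growth measured after three days at 30 °C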
BJeLR viability – MLPCN primary cell-based screen for lethality selective to Ras in HRASV12 cells | BJeLR (HRASV12) viability, CellTiter-Glo ATP luminescence, 48 h | inhibition, % (concentration not given with the values) | 300,000 compounds, 0.17% hits; in the data active = inhibition above about 50%
3CLpro inhibitor – SARS-CoV 3CLpro protease inhibitors, primary screen, biochemical, quenched FRET; inhibition, % at 6 µM; 290,000 compounds, 0.14% hits; AID 1706, 2009; recombinant SARS-CoV 3CLpro, quenched FRET peptide cleavage; in the data active = inhibition above about 12%
Yp Topo-I inh – Yersinia pestis topoisomerase I inhibitors, primary screen, biochemical, cleavage product accumulation, plate reader, single point; activity, % at 10 µM; AID 504884, 2011; DNA topoisomerase I (Yersinia pestis CO92); Y. pestis Topo-I cleavage product accumulation; 360,000 compounds, 0.064% hits; in the data active = activity above about 50%, passing the limit was not always enough
Active calls of the source: *; · = no result shown. Only some compounds are listed: those with a hit (about 1.1% of all), similar ones and a draw of the others.

SMILES | BioA inh | MazEF act | PfHsp40 yeast | BJeLR viability | 3CLpro inhibitor | Yp Topo-I inh
Cc1cc(C)c(S(=O)(=O)NC2CC3CCC2C3)c(C)c1 (stereo not drawn) | 0 | 0 | 64* | -1 | 7 | 11
CCCN=C1N/C(=C\c2ccco2)C(=O)N1c1ccccc1 | 0 | 52* | 0 | -3 | 2 | -5
C[C@@H]1CCCCO[C@H](CN(C)C(=O)Nc2ccc(F)cc2)[C@@H](C)CN([C@H](C)CO)C(=O)c2cc(NS(=O)(=O)c3cn(C)cn3)ccc2O1 | 0 | · | · | · | · | ·
O=C(NCc1ccccc1)C1CCCN(S(=O)(=O)c2cccnc2)C1 (stereo not drawn) | -2 | 1 | -2 | 8 | 1 | -6
CN=C(Nc1ccc(Br)cc1)SC1CC(=O)N(c2ccc(OC)cc2)C1=O (stereo not drawn) | · | -4 | 43* | -2 | 5 | 8
NC(=O)N=Nc1c2[nH]c3ccccc3nc-2c2ccccc12 | 0 | 10 | 45* | 18 | -1 | -18
CC(C)(C)c1ccc(OCCn2nc(C(=O)O)c3ccccc3c2=O)cc1 | 2 | -6 | 7 | -4 | 4 | 72*
COc1ccc2[nH]c3c(C)c4ccncc4c(C)c3c2c1 | -1 | -11 | 8 | 101* | -12 | -56
CCSc1nnc(NC(=O)c2nc(-c3ccccc3)n(-c3ccccc3)n2)s1 | 0 | 0 | 126* | -3 | 0 | 13
CCNC(=O)Nc1ccc2c(c1)C(=O)N(C)[C@H]1CC[C@@H](CC(=O)NCCN3CCCC3)O[C@H]1CO2 | -2 | · | · | · | · | ·
Clc1cccc(OCCCn2ccnc2)c1 | 0 | 5 | -1 | -8 | 4 | 4
c1ccc(-c2cc(-c3ccccc3)[n+](-c3ccccc3)c(-c3ccccc3)c2)cc1 | 1 | 14 | -1 | 15 | -2 | 6
CC(C)NC(=O)c1ccccc1NC(=O)C(C)Oc1ccccc1 (stereo not drawn) | · | 6 | 72* | 2 | -2 | -3
CCCCC(=O)NC(c1ccc(C(C)C)cc1)c1ccc2cccnc2c1O (stereo not drawn) | 0 | -1 | -3 | 54* | 8 | 0
CCC1=NN(C(=O)c2ccccc2O)C(O)(c2ccccc2)C1 (stereo not drawn) | 1 | -3 | 83* | 14 | 5 | -2
C[C@@H]1CN([C@H](C)CO)S(=O)(=O)c2ccc(-c3ccc(F)cc3)cc2O[C@H]1CN(C)Cc1cccc(F)c1 | 0 | · | · | · | · | ·
CC(=O)N1CCN(c2ccc(NC(=O)c3ccc4c(c3)OCO4)cc2)CC1 | 0 | -7 | 106* | -5 | -8 | 1
CC1CCN(c2nc(-c3ccncc3)nc3ccccc23)CC1 | 0 | -3 | 282* | 0 | 0 | 6
COc1ccc(-c2nc3c(c(=O)[nH]c(=O)n3Cc3ccccc3)n2Cc2ccccc2)cc1 | -3 | -4 | 1 | -5 | 0 | 64*
Cc1[nH]nc(SCC(=O)N2CCCCCC2)c1[N+](=O)[O-] | 2 | 0 | 49* | -16 | 4 | 4
CC1CCCCC1NC(=O)/C(C#N)=C/c1ccccc1F (stereo not drawn) | -1 | -1 | 111* | -7 | 2 | 5
C[C@@H]1CCCCO[C@@H](CN(C)S(=O)(=O)c2ccc(F)cc2)[C@H](C)CN([C@H](C)CO)C(=O)c2cc(NC(=O)Nc3ccc4c(c3)OCO4)ccc2O1 | -3 | · | · | · | · | ·
C[C@@H]1CN([C@@H](C)CO)C(=O)Cc2cc(NC(=O)Nc3ccc(F)cc3)ccc2O[C@H]1CN(C)C(=O)Nc1cccc2ccccc12 | -1 | · | · | · | · | ·
O=C1Nc2ccccc2/C1=C/c1cnc(-c2ccccc2)[nH]1 | -2 | 98* | 1 | -3 | -3 | -9
Cc1ccc(NC(=O)c2sc(Cl)nc2-c2ccccc2)cc1C | -4 | 67* | 1 | -10 | 1 | 16
SMILES | BioA inh | MazEF act | PfHsp40 yeast | BJeLR viability | 3CLpro inhibitor | Yp Topo-I inh
COC(=O)C1=C(c2ccc(OC(F)(F)F)cc2)C[C@@H]2CC[C@H]1N2C(=O)N1CCC(C)CC1 | 2 | 1 | 41* | · | · | 41
CCOC(=O)c1ccc(NC(=O)CCc2nc(-c3ccccc3Cl)no2)cc1 | 1 | -2 | 34* | 7 | -1 | 1
COC(=O)c1ccccc1NC(=O)COC(=O)c1ccccc1N=Nc1ccc(N(C)C)cc1 | · | -2 | 73* | -10 | 1 | 22
Cn1c2ccccc2c2cc(C(=O)O)ccc21 | · | 0 | 42* | 11 | 5 | 11
CCN(CC(=O)Nc1cc(Cl)ccc1C)c1ncnc2sc(C)c(C)c12 | · | 2 | 33* | 1 | 1 | 29
CCC(C)(C)C1CCC(=NNS(=O)(=O)c2ccc(C)c([N+](=O)[O-])c2)CC1 (stereo not drawn) | · | 125* | 0 | -2 | -3 | -3
O=[N+]([O-])c1ccc2c(c1Nc1ccccc1Cl)=NC1(CCCCC1)N=2 | -4 | 21 | · | -5 | -3 | -10
CO[C@@H]1CN(C)C(=O)c2ccc(NC(=O)C3CCOCC3)cc2OC[C@H](C)N(C)C[C@@H]1C | -1 | · | · | · | · | ·
O=C(CCN1CCCCC1)NCC[C@@H]1CC[C@H](NC(=O)c2ccc(F)cc2)[C@@H](CO)O1 | -4 | · | · | · | · | ·
O=C(Nc1cccc(F)c1)N[C@H]1CC[C@@H](CCn2cc(Cc3ccccc3)nn2)O[C@@H]1CO | 18 | · | · | · | · | ·
CCC(=O)N1C[C@@H](O)COC[C@@H]2O[C@@H](CC(=O)NCc3cc(F)cc(F)c3)CC[C@H]21 | -3 | · | · | · | · | ·
Cc1ncoc1C(=O)N1CCCC(C(=O)c2ccc(Oc3ccccc3)cc2)C1 (stereo not drawn) | · | 5 | 1 | 0 | 3 | 6
C[C@H]1CN([C@@H](C)CO)C(=O)c2cccc(NC(=O)Nc3ccc(C(F)(F)F)cc3)c2O[C@H]1CN(C)S(C)(=O)=O | 7 | · | · | · | · | ·
CC(=O)n1cc(C=C2C(=O)NC(=O)NC2=O)c2ccccc21 | -1 | 3 | 0 | -4 | -1 | 5
Cc1ccc(CN2C(=O)CCC2C(=O)NC(C)C)cc1 (stereo not drawn) | -1 | 0 | 78* | -6 | -2 | 3
O=C(CN1CCN(c2ncc(C(F)(F)F)cc2Cl)CC1)NCCNc1ncc(C(F)(F)F)cc1Cl | -1 | -3 | 294* | -10 | -5 | 8
O=C(O)c1ccc(N=Nc2c(O)[nH]c3ccc(Br)cc23)cc1 | -3 | 5 | 0 | 1 | 1 | -9
Fc1ccc(Nc2cccc3nccnc23)cc1 | -1 | 5 | 0 | 9 | 4 | 4
Cc1ccc(C(=O)CC(=O)c2ccccc2C)c(O)c1 | 2 | -2 | 3 | 1 | 2 | -5
COc1cc(OC)c(OC)cc1/C=C(\C#N)C(=O)NCc1cccs1 | 0 | 84* | 0 | 7 | -5 | 19
C[C@H]1CN([C@@H](C)CO)C(=O)c2cccc(NC(=O)Nc3cccc4ccccc34)c2O[C@H]1CN(C)Cc1ccc(-c2ccccc2)cc1 | -2 | · | · | · | · | ·
CNC[C@@H](Cc1ccccc1)NC[C@@H](CC1CCCCC1)NCCCc1ccccc1 | -2 | 30 | 1 | 92* | 3 | 2

Screens: PubChem BioAssay, several laboratories
